The nature of assay [1]: Cell Viability - HepG2 (AID 433; calls by dose curve;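 note: potency is the fitted concentration of half-maximal effect; cells exposed to compound for 40 hours; potency for ATP loss meaning cytotoxicity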). Conditions: qHTS. The gist of the method: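 HepG2 hepatocellular carcinoma cells (1500/well) were treated with compounds for 40 h at 37 °C in complete medium; intracellular ATP was read by CellTiter-Glo luminescence. Data were normalized to DMSO and 100 uM tamoxifen, and AC50 came from Hill fits.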
Background: In qHTS, concentration-response curves come from the screen itself.

Assay [2] is described as follows: Cell Viability - SH-SY5Y (AID 544).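 Note: cells exposed to compound for 40 hours; nearly all actives have a fitted effect of over 55% in size.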 Conditions: SH-SY5Y neuroblastoma cell viability; viability change, negative = cytotoxic: at 92.2 µM (top of the series). Summed up:
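Luminescent ATP read-out (CellTiter-Glo) measures loss of viable SH-SY5Y neuroblastoma cells after 40 hr compound exposure at 37 °C. AC50 values derive from standard Hill modelling of qHTS concentration-response data.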

The nature of assay [3]: Cellular Toxicity (caspase-3) HepG2 (AID 654).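 Note: cells exposed to compound for 16 hours before reading; 0% = DMSO alone and 100% = caspase signal from 100 µM tamoxifen.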 Conditions: HepG2 caspase-3 activation, luminescence, 0% = DMSO only, 100% = tamoxifen; series mostly up to 92.2 µM. Summed up:
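Cells plated 5 hr at 37 °C, compound added, incubated 16 hr at 37 °C. Caspase-Glo 3/7 reagent followed, 20 min at room temperature, then luminescence read. Activation scored as signal increase; AC50 from Hill fit.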

A short description of assay [4]: Cellular Toxicity (caspase-3) HUV-EC-C (AID 656). The conditions noted are these: HUV-EC-C cells, caspase-3 activation (apoptosis), vehicle = 0, 100 µM tamoxifen = 100%; series mostly up to 92.2 µM. The gist of the method: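 HUV-EC-C endothelial cells, 1000/well, were pre-incubated 5 hr at 37°C, then exposed to compounds for 16 hr at 37°C. Caspase-Glo 3/7 luminescence was read after 20 min at room temperature. AC50 came from Hill fits, normalized to DMSO and 100 uM tamoxifen.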

A short description of assay [5]: Cellular Toxicity (caspase-3) Mesangial (AID 660).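 Note: combined caspase 3 and 7 activity read by Caspase-Glo luminescence; cells exposed to compound for 16 h before the caspase read.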 The conditions noted are these: mesangial cells, normalized: DMSO 0%, 100 µM tamoxifen 100%; series mostly up to 91.7 µM. Summed up: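 Mesangial cells, 1000/well, 5 h settle at 37 °C; compound 16 h, 37 °C; Caspase-Glo 3/7 reagent 20 min RT; luminescence. Norm.: DMSO = 0%, tamoxifen 100 uM = 100%. AC50, Hill fit.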

A short description of assay [6]: Cellular Toxicity (caspase-3) SK-N-SH (AID 661).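 Note: 0% = DMSO basal and 100% = 10 µM staurosporine.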 Conditions: SK-N-SH caspase-3 activation, qHTS; series mostly up to 91.7 µM. The gist of the method: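 Human neuroblastoma SK-N-SH, 1500 cells/well, 5 hr pre-incubation, then compound 16 hr, 37 °C. Caspase-Glo 3/7 reagent, 1 hr RT, luminescence. Norm. to DMSO/10 uM staurosporine; Hill-fit AC50.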
Assay [7] in a line: Cellular Toxicity (caspase-3) Hek293 (AID 664).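 Note: cells exposed to compound for 16 h at 37 °C before readout.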 The conditions noted are these: HEK293 caspase-3 activation, DMSO = 0%, 100 µM tamoxifen = 100%; at 92.2 µM (top of the series). Summed up:
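Cells plated, 5 hr at 37 °C; compounds added; 16 hr at 37 °C; Caspase-Glo 3/7 reagent, 20 min RT; luminescence read. Activation expressed relative to DMSO and 100 uM tamoxifen, AC50 by Hill model.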

A short description of assay [8]: Cellular Toxicity (caspase-3) NIH 3T3 (AID 666).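 For caspase-3 activation: 0% = DMSO basal and 100% = 100 µM tamoxifen stimulation.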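 Note: caspase signal read after 16 h compound exposure.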 Note: potency is the fitted concentration of half-maximal effect. The conditions noted are these: NIH 3T3 caspase-3 activation, apoptosis/toxicity; series mostly up to 92.2 µM. Summed up:
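Luminescence from aminoluciferin released by caspase-3/7 cleavage of a peptide substrate served as read-out. Mouse fibroblast NIH 3T3 cells were exposed to compounds over a concentration range for 16 hours, and AC50 values came from standard Hill modelling.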

Assay [9] in a line: Cell Viability - LYMP2-023 (AID 975).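 Note: cellular ATP measured by luciferase luminescence as viability proxy; cells exposed to compound for 24 hours at 37 °C; plate controls were DMSO only for no effect and 92 µM tetraoctylammonium bromide control for full effect; nearly all actives have a fitted effect of over 55% in size.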 The conditions noted are these: LYMP2-023 lymphoblastoid cell viability; series mostly up to 92.2 µM. Summed up: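 2500 cells/well, 5 hr 37 C; cpd 24 hr 37 C; CellTiter-Glo, 30 min RT; luminescence. qHTS conc-response, Hill fit -> AC50. Pos ctrl tetraoctylammonium bromide.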
Assay [10] is described as follows: Cell Viability - LYMP2-014 (AID 983).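 Note: cells exposed to compound for 24 h at 37 °C; plate controls were DMSO only for no effect and 92 µM tetraoctylammonium bromide for full effect; nearly all actives have a fitted effect of over 50% in size.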 Conditions: LYMP2-014 lymphoblastoid cells, viability qHTS; series mostly up to 92.2 µM. The gist of the method:
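Luminescent ATP signal (CellTiter-Glo, 30 min at room temperature) serves as the viability read-out after 24 hr compound exposure at 37 C. Cells were seeded at 2500 per well and settled 5 hr beforehand.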

Assay [11] is described as follows: Cell Viability - LYMP2-026 (AID 989).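 Note: cells exposed to compound for 24 h at 37 °C; % is set by controls: 0 for no effect and ±100 for the full control effect; nearly all actives have a fitted effect of over 50% in size.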 Conditions: LYMP2-026 lymphoblastoid cell viability, qHTS; series mostly up to 92.2 µM. The gist of the method:
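Luminescent ATP signal (CellTiter-Glo, 30 min room temperature) measures viable lymphoblastoid cells after 24 hr compound treatment at 37 C. Decreased ATP reflects acute toxicity; AC50 values come from Hill-equation modeling.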

Assay [12] addresses Vitamin D3 receptor (Homo sapiens) (UniProt P11473). The assay can be described thus: qHTS assay for small molecule antagonists of vitamin D receptor signaling (AID 588541; calls by dose curve;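 note: receptor activated by calcitriol during compound treatment; % is set by controls: 0 for no effect and ±100 for the full control effect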). The conditions noted are these: HEK293T VDR-UAS-bla, beta-lactamase ratio, antagonist mode; series mostly up to 76.7 µM. Summed up:
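VDR-UAS-bla HEK293T cells (2000/well, 2% charcoal-stripped FBS) were treated with titrated compounds plus 1-alpha,25-dihydroxyvitamin D3 (50 nM or 3 nM final) for 16 h at 37 C. CCF4 beta-lactamase fluorescence was read; Hill fits gave IC50.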

Assay [13] has the same target. In words: qHTS assay for small molecule agonists of vitamin D receptor signaling (AID 588543; calls by dose curve;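 note: 0% = DMSO basal and 100% = reference agonist control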). The conditions noted are these: HEK293T VDR-UAS-bla, beta-lactamase ratio, 16 h; series mostly up to 76.8 µM. The gist of the method: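 GeneBLAzer VDR-UAS-bla HEK293T cells in 2% charcoal-stripped FBS medium were dosed with compound titrations for 16 h at 37 °C; CCF4 β-lactamase readout (405 nm ex, 460/530 nm em). EC50 and efficacy from Hill fits, normalized to 50 nM calcitriol (100%) and DMSO (0%).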

The target in assay [14] is Voltage-gated inwardly rectifying potassium channel KCNH2 (Homo sapiens) (UniProt Q12809). The assay can be described thus: qHTS Assay for Small Molecule Inhibitors of the Human hERG Channel Activity (AID 588834).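 Note: top concentration of the series differs between compounds; % is set by controls: 0 for no effect and ±100 for the full control effect; lower thallium flux fluorescence means stronger hERG block; nearly all actives have a fitted effect of over 50% in size.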 Conditions: U2OS BacMam hERG, FluxOR thallium flux fluorescence; series mostly up to 92.2 µM. The gist of the method: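 U2OS cells transduced with hERG via BacMam (MOI ~100), plated 2000/well, loaded with FluxOR thallium dye, compound ~10 min, then stimulation buffer; fluorescence decrease read kinetically; AC50 from Hill fits.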
Voltage-gated inwardly rectifying potassium channel KCNH2 (Homo sapiens), sequence (Q12809 whole entry, looked up): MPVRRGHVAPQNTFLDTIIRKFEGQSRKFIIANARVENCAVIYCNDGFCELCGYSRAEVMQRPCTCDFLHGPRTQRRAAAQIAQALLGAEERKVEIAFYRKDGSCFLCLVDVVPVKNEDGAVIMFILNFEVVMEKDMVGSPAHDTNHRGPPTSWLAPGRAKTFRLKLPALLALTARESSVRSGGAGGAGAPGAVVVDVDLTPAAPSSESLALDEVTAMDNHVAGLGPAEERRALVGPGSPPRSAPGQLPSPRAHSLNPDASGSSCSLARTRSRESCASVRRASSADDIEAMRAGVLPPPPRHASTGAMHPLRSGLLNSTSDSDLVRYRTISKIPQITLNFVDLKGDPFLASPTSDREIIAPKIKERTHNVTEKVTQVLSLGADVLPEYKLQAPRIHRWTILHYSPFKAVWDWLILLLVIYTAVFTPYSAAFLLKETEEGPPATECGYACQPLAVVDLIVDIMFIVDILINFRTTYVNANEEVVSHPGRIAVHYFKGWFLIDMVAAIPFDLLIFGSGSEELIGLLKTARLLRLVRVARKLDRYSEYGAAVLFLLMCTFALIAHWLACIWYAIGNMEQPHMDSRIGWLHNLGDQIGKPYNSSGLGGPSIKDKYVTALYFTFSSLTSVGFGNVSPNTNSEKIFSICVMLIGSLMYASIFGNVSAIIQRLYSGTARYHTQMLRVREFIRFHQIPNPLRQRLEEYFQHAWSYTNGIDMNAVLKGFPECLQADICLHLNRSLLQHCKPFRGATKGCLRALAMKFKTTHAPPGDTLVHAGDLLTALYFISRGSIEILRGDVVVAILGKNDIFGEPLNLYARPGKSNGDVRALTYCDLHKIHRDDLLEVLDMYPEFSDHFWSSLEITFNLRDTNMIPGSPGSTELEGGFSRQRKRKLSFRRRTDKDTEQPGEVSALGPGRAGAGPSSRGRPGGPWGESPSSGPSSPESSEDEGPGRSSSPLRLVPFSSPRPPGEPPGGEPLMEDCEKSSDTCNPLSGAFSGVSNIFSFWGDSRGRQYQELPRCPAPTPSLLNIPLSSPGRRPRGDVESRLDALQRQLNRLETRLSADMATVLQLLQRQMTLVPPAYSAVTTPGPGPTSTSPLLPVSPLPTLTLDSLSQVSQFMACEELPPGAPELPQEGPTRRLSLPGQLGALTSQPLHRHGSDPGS

Assay [15] can be described thus: qHTS assay for small molecule disruptors of the mitochondrial membrane potential - 1 hr assay (AID 651754; calls by dose curve; note: nearly all actives have a fitted effect of over 35% in size; note: potency is the fitted concentration of half-maximal effect). The conditions noted are these: series mostly up to 92.2 µM. Summed up: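 HepG2, 2,000 cells/well, overnight attachment; cpd or DMSO 1 hr, 37C/5% CO2; Mito-MPS dye 30 min, 37C; fluorescence monomer (490/535) and aggregate (540/590).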
The target in assay [16] is Peroxisome proliferator-activated receptor delta (Homo sapiens) (UniProt Q03181). The assay can be described thus: qHTS assay for small molecule agonists of peroxisome proliferator-activated receptor delta signaling (AID 588534; calls by dose curve;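 note: 0% = DMSO basal wells and 100% = positive control agonist at 10 µM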). The conditions noted are these: HEK293T PPARdelta-UAS-bla, beta-lactamase ratio, 18 h; series mostly up to 76.7 µM. Summed up:
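Fluorescence from CCF4 substrate cleavage by beta-lactamase reporter, read 2 hrs at RT, measured agonist activity. Compounds were tested with 18 hrs exposure at 37 C. Concentration-response data fitted to Hill equation.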

The nature of assay [17]: qHTS assay for small molecule activators of the p53 signaling pathway (AID 651743; active = well fitted activation curve with a large enough effect in the signal ratio, not every such curve was filed as active; the % refers to the signal ratio; note: % of control where 0% means no effect). The conditions noted are these: HCT-116 p53RE-bla, beta-lactamase FRET ratio, 16 h; activation: hits give high values. The gist of the method: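 Cell-based beta-lactamase reporter (p53 response elements, HCT-116 background). After a 5-hour preincubation, cells received compound for 16 hours at 37 C; substrate development ran 2 hours at room temperature.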

Assay [18] deals with Nuclear receptor ROR-gamma (Homo sapiens) (UniProt P51449). In words: qHTS assay for small molecule antagonists of the retinoid-related orphan receptor gamma (ROR-gamma) signaling pathway (AID 651802). Note: nearly all actives have a fitted effect of over 60% in size. Note: potency is the fitted concentration of half-maximal effect. The conditions noted are these: ROR-gamma antagonist cell reporter assay; series mostly up to 92.2 µM. The gist of the method:
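CHO, TET-inducible ROR + RORE-LUC reporter, 1536-well qHTS. Compound pinned, doxycycline added, 16hr 37C/5% CO2. ONE-Glo, 30 min RT, luminescence; signal drop scored as antagonism.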

Assay [19] in a line: qHTS assay for small molecule agonists of the antioxidant response element (ARE) signaling pathway measured by Nrf2-dependant transcriptional activity - cell viability counter screen (AID 720653; active = well fitted curve in the direction sought with a large enough effect in the repeat runs; an effect the other way counts as inactive or inconclusive; note: % is set by controls: 0 for no effect and ±100 for the full control effect). Conditions: ARE-bla HepG2 viability, CellTiter-Glo ATP luminescence, 16 h; hits give low values. Summed up:
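ARE-bla HepG2 cells (2,000/well) rested 5 hrs at 37C/5% CO2, then exposed to compounds in DMSO for 16 hrs. Viability was read in the same wells as intracellular ATP by luminescence, 30 min at room temperature after reagent addition.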

Assay [20] can be described thus: Cell Viability - Mesenchymal (AID 546).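 Note: cells exposed to compound for 40 hours before reading.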 The conditions noted are these: mesenchymal cells viability, qHTS; series mostly up to 91.7 µM. The gist of the method:
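Normal human renal glomerulus-derived kidney mesenchymal cells, 1000 per well in complete medium, were treated with compounds for 40 hr at 37 °C. Viability was read as intracellular ATP by CellTiter-Glo luminescence; AC50 values came from Hill-equation fits of qHTS concentration-response data.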

The record followed here is PubChem BioAssay (NCATS).

Several values for one entry are separate records, joined by “and”; a condition that tells them apart may be missing. Identical values can stand only once. A number with no mark means an inactive call. Records with an inconclusive call do not appear. Activity calls are given as the source filed them. Unless noted, calls come from the whole dose curve; as a rule, active = well fitted curve in the direction sought with a large enough effect; inconclusive = small, poorly fitted or top-dose-only effect, or another doubt; inactive = no such curve, though single readings can be large; an effect the other way counts as inactive or inconclusive.

Nuclear receptor ROR-gamma (Homo sapiens), sequence (P51449 whole entry, looked up): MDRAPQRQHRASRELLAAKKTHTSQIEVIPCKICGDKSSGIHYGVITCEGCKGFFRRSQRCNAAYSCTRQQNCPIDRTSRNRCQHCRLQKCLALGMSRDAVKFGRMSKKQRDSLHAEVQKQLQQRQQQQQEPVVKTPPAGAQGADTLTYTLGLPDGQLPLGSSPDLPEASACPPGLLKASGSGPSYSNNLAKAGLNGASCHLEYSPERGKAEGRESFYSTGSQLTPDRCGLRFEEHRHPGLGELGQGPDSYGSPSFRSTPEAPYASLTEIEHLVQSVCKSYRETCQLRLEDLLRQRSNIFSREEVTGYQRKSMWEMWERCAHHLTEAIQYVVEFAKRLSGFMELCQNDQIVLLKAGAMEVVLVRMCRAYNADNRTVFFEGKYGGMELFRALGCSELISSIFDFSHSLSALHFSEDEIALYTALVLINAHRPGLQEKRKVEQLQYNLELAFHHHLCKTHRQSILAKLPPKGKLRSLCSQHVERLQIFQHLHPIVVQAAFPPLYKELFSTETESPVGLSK
Peroxisome proliferator-activated receptor delta (Homo sapiens), sequence (Q03181 whole entry, looked up): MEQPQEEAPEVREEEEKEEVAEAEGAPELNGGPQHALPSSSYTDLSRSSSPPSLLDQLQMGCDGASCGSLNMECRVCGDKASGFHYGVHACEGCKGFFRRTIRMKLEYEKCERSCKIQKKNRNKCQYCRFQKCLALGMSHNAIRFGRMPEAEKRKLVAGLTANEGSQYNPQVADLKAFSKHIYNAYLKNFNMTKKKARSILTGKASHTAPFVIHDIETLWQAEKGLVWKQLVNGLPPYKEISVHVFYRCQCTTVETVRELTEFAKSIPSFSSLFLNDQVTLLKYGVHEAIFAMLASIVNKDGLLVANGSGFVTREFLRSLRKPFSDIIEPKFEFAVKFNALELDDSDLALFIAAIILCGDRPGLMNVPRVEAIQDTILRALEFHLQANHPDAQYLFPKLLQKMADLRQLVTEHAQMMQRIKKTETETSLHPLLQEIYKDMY
Vitamin D3 receptor (Homo sapiens), sequence (P11473 whole entry, looked up): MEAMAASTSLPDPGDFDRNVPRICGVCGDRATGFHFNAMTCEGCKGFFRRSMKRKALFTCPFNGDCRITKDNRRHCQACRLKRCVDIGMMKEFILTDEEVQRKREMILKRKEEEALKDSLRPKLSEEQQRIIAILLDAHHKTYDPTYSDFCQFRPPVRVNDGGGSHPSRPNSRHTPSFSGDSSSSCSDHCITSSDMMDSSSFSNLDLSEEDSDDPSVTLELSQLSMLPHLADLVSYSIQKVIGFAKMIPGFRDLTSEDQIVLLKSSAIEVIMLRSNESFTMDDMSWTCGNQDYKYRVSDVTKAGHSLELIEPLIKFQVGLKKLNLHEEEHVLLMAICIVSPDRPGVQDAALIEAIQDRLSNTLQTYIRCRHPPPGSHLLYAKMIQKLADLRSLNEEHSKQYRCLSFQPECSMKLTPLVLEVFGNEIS

Turning to `CCCC[N+](=O)[O-]`, the Potency in assay [1] was > 92 µM. Moreover, the Potency result in assay [2], in [6], in assay [8], in assay [9], in assay [10] and in assay [11] was “inactive” in each case. Further, the Potency result in assay [14] and in assay [15] was “inactive” throughout. The result in assay [3], in assay [4], in assay [5], in assay [12] and in assay [13] was inactive. For the same compound, in [7], the caspase-3 activation is 23.2%.
Turning to `Cl/C=C/Cl`, the Potency in [1] is > 92 µM. Moreover, the Potency entry in assay [2], in [9], in assay [10], in [11], in assay [14] and in [18] was “inactive” in each case. The compound was classed as inactive in assay [3], in assay [4], in [16], in assay [12] and in assay [13]. In assay [7], the caspase-3 activation is -0.612%. In addition, the activation in assay [17] was -3.7%. The max response in assay [19] was 1.77%.
For `CN(C)C(=O)Nc1cccc(C(F)(F)F)c1`, the Potency in assay [1] is > 92 µM. The Potency entry in assay [2], in assay [20], in assay [6], in [8], in assay [9] and in assay [10] was “inactive” in each case. For the same compound, the Potency entry in assay [14], in assay [15] and in [18] was “inactive” in each case. The outcome in assay [3], in assay [4], in assay [5], in [16], in assay [12] and in assay [13] was inactive. In assay [17], the activation is 0.966% and 0.726%.
`CC(C)[N+](=O)[O-]`: the Potency in assay [1] is > 92 µM. In addition, the Potency entry in assay [2], in [8], in [9], in [10], in assay [11] and in assay [14] was “inactive” throughout. In addition, in [18], the Potency entry was “inactive”. Further, the result in assay [3], in assay [4], in assay [5], in [12] and in [13] was inactive. Moreover, the caspase-3 activation in assay [7] is -0.5%. Moreover, the activation in assay [17] was -2.67%. The max response in [19] is 1.53%.
As to `O=C(Cl)c1ccccc1F`, the Potency in [1] was > 92 µM. Further, the Potency entry in assay [2], in assay [20], in assay [6], in [8], in assay [9] and in [10] was “inactive” in each case. For the same compound, the Potency entry in assay [11], in assay [14], in assay [15] and in assay [18] was “inactive” throughout. Also, the call in [3], in assay [5], in [16], in assay [12] and in [13] was inactive. For the same compound, the activation in assay [17] is -0.282%. For the same compound, in assay [19], the max response is 6.36%.
Take `O=[N+]([O-])c1cc(Cl)c(Cl)c(Cl)c1`: the Potency in assay [1] was > 92 µM; in assay [8], 25.1 µM (active). Moreover, the Potency entry in assay [2], in assay [20], in assay [6], in [9], in [10] and in assay [11] was “inactive” in each case. The Potency result in assay [14], in assay [15] and in [18] was “inactive” in each case. For the same compound, the outcome in assay [3], in assay [4], in assay [5], in assay [16], in [12] and in assay [13] was inactive. In [7], the caspase-3 activation is 2.74%. Moreover, in assay [17], the activation was -1.35%. In addition, the max response in assay [19] is -3.56%.
For `Oc1c(Cl)c(Cl)cc(Cl)c1Cl`, the Potency in [1] was > 92 µM; in [15], 42.2 µM (active); in assay [18] it was 21.1 µM (active). The call in [3], in assay [4], in [5] and in [16] was inactive. In addition, the Potency result in [6], in assay [8], in [9], in assay [11] and in assay [14] was “inactive” each time.
